# High-throughput results deposited in PubChem by National Center for Advancing Translational Sciences (NCATS).
# IMPase Li inh: membrane-permeable IMPase blocker, potentiated with lithium | CHO-M1 cells, IP1 TR-FRET (IP-One), carbachol + lithium | Potency, µM (top dose mostly 59.4 µM), without a hit: at the highest dose activity, negative = IMPase inhibition, most hits filed as inhibitors | 210,000 compounds, 0.35% hits | AID 1457;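 also: IP1 builds up when IMPase is blocked and the TR-FRET signal falls; potency is read from the fitted curve at half-maximal effect; plate controls were basal vehicle for no effect and high inhibitor control for full effect; nearly all actives have a fitted effect of over 50% in size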
#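 Lithium-sensitised IP1 accumulation assay; M1-expressing CHO cells treated 30 min at 37C with compound. Competitive antibody detection by time-resolved FRET followed a 10 min room-temperature lysis step.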
# IMPase inh: membrane-permeable compound that blocks inositol monophosphatase; CHO-M1 cells, IP1 accumulation, HTRF TR-FRET ratio; inhibition (IP1 accumulation), % at 46.1 µM; 120,000 tested, under 10 active; AID 901; active = well fitted curve in the direction sought with a large enough effect in the signal ratio, not every such curve was filed as active; inconclusive = small, poorly fitted or top-dose-only effect, or a change in a side signal; inactive = no such curve, though single readings can be large or run the other way; the % refers to the signal ratio;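 also: cells stimulated with carbachol in lithium chloride buffer; plate controls were DMSO basal wells for no effect and reference inhibitor wells for full effect; higher means more IMPase inhibition seen as more IP1 and lower FRET ratio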
#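 CHO-M1 cells (CHO stably expressing M1 receptor), compound up to 46 uM final, stimulated with carbachol (50 uM as added) in buffer with 50mM LiCl, pH 7.4, 30 min at 37C. Cytosolic IP1 read by TR-FRET; AC50 from Hill fits.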
# NPSR antagonist: neuropeptide S receptor (human) antagonism, cAMP. Q6W5P4. CHO-NPSR cells, cAMP TR-FRET, antagonist mode. Potency, µM (series often up to 38.3 µM), for the others: at the highest dose activity change, negative = inhibition, actives largely listed as inhibitors. 220,000 compounds, 1% hits. AID 1461; also: potency is read from the fitted curve at half-maximal effect; nearly all actives have a fitted effect of over 50% in size
# HPGD inh: HPGD (human) dehydrogenase inhibition; 150,000 compounds, 4.3% hits; Potency, µM, inactives show at the highest dose activity change, negative = inhibition, most hits filed as inhibitors; purified HPGD, NADH fluorescence kinetic, PGE2 substrate; P15428; active = well fitted inhibition curve with a large enough effect, not every such curve was filed as active; inconclusive = small, poorly fitted or top-dose-only effect, or another doubt; inactive = no such curve, though single readings can be large or run the other way; also: potency is read from the fitted curve at half-maximal effect
# Target sequence (P15428 whole entry, looked up): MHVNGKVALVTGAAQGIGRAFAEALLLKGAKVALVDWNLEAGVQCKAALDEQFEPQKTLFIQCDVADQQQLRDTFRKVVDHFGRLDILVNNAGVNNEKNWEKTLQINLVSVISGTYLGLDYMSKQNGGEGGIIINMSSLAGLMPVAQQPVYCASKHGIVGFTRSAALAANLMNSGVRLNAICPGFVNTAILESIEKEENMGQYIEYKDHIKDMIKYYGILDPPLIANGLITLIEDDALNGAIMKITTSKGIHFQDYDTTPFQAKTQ
#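 NADH formation kinetics: reaction with 30 uM PGE2 and 1 mM NAD+ (final), 20 nM enzyme, Tris-HCl pH 8 with Tween 20, after 15 min compound preincubation at room temperature. Fluorescence change, last versus first of five reads.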
# PNC inhibitor: inhibitors of perinucleolar compartment assembly | PC3M PTB-GFP, PNC prevalence imaging, 16 h; active compounds read low | activity change (PNC), negative = inhibition, % at 10 µM | 140,000 compounds, 3.1% hits;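 active = readout at or below -70, meaning at least 70% loss of cells showing the perinucleolar compartment, a nuclear body marking cancer cells; inconclusive = readout between -30 and a set limit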;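 also: plate controls were DMSO wells for no effect and camptothecin positive control wells for full effect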
#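 Read-out is percentage of cells bearing a perinucleolar compartment, from automated 20x imaging of fixed, Hoechst-stained PC3M PTB-GFP cells. Cells were seeded 4 h, then exposed 16 h to compound (23 nl of library stock) in duplicate plates.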
# ALDH1A1 block: blocks purified human ALDH1A1 activity; P00352; Purified ALDH1A1, NADH fluorescence, propionaldehyde substrate; Potency, µM (titrated, usually from 75.3 µM), for inactives: top-dose activity, negative = inhibition, hits mostly inhibitors; 220,000 compounds, 7.3% hits; AID 1030; active = well fitted inhibition curve with a large enough effect, not every such curve was filed as active; inconclusive = small, poorly fitted or top-dose-only effect, or another doubt; inactive = no such curve, though single readings can be large or run the other way;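 also: potency is read from the fitted curve at half-maximal effect; plate controls were no enzyme wells and a reference inhibitor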
# Target sequence (P00352 whole entry, looked up): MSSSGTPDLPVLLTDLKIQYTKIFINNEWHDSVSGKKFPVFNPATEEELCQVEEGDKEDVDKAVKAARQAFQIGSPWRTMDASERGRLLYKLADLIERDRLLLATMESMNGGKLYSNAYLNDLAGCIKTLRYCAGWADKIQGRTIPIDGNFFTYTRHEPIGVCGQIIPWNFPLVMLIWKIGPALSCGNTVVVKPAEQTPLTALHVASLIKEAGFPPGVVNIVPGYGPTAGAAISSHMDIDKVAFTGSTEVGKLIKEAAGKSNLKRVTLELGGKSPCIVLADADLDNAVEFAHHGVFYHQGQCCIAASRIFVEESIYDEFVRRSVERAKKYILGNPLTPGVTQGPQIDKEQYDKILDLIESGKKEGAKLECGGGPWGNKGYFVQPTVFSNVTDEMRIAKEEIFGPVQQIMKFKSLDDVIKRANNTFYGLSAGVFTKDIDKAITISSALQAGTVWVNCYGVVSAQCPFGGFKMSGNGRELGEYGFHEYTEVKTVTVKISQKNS
# Starred values were filed as active, the others as inactive; ? = inconclusive; · = not tested or not shown; ! = not active in a repeat; [ ] = remark or other dose. Only some compounds are listed: those with a hit (about 11% of all), similar ones and a draw of the others. Unless noted, calls follow the shape of the dose curve; as a rule, active = well fitted curve in the direction sought with a large enough effect; inconclusive = small, poorly fitted or top-dose-only effect, or another doubt; inactive = no such curve, though single readings can be large; an effect the other way counts as inactive or inconclusive. Unless noted, % is scaled to controls: 0 for no effect and ±100 for the full control effect.
SMILES,IMPase Li inh,IMPase inh,NPSR antagonist,HPGD inh,PNC inhibitor,ALDH1A1 block
CCCn1c(=O)c2c(nc(Br)n2CCC)n(C)c1=O,4%[38.3 µM],0,-5%[46.1 µM],-16%,13,-3%
CCCCNC(=O)CCCn1c(=S)[nH]c2cc3c(cc2c1=O)OCO3,4%[38.3 µM],-1,3%[46.1 µM],16µM*,?,5%
Clc1cccc(-c2nnc(-c3ccno3)o2)c1,·,·,7%,·,·,·
CC(C)[C@H](NC(=O)NC1CCCC1)C(=O)O,4%[38.3 µM],1,-4%[46.1 µM],-2%,21,18%
CCN(CC)S(=O)(=O)c1cccc(-c2nnc(SCC(N)=O)n2N)c1,·,·,16%,·,·,·
Cc1nc(NC(=O)c2ccc(F)cc2)sc1C(=O)Nc1ccc2c(c1)CCC2,22µM*,-4,-12%[46.1 µM],?,?,?
Cc1ccc(C)c(N2CCN(C(=O)CNS(=O)(=O)c3cccs3)CC2)c1,19%[38.3 µM],0,-6%[46.1 µM],-13%,27,-1%
O=C(O)C1CC=CCC1C(=O)N1CCN(c2nc(-c3ccccc3)c3ccccc3n2)CC1 (stereo not given),15%[38.3 µM],17,-9%[46.1 µM],?,30,?
Cc1ccc(NC(=O)CC(O)(C(F)(F)F)C(F)(F)F)c(Br)c1,26%[38.3 µM],-3,-6%[46.1 µM],-14%,?,3%
CN(C)CCNc1nc2c(c(=O)[nH]c(=O)n2C)n1CC(O)COc1ccc(Cl)cc1 (stereo not given),-7%[38.3 µM],1,3%[46.1 µM],-8%,-27,-1%
Cn1nnnc1SCC(=O)N1c2ccccc2Sc2ccccc21,15%[38.3 µM],6,-10%[46.1 µM],-10%,?,5%
Cn1c(SCC(=O)c2ccc3c(c2)OCCO3)nnc1C1CC1,10%,15,-9%[46.1 µM],-8%,?,20µM*
C/C(=N\NC(=S)NCCc1ccccc1)c1ccc(C)cc1,27%,2,?,-19%,246,-4%
Cc1cc(O)c(NC(=O)c2ccco2)cc1C,26%[38.3 µM],7,-16%[46.1 µM],-13%,?,12%
COc1cc(CNCc2ccccc2)c(Br)cc1OC1CCCC1,8%,·,?,·,·,-1%
Cc1ccc2cc(CN(Cc3nnnn3C3CCCCC3)CC3CCCO3)c(=O)[nH]c2c1 (stereo not given),-2%[38.3 µM],7,-25%[46.1 µM],-12%,-10,8.9µM*
Cc1ccc(OCCOc2cccc3ccc(C)nc23)c([N+](=O)[O-])c1,4%,·,-21%,·,·,14µM*
Cc1ccc2nc(Cl)c3nnnn3c2c1,2%,·,3%,·,·,28µM*
CCN(CC)c1ccc2cc(-c3nc4ccccc4[nH]3)c(=O)oc2c1,4%,-2,?,-11%,-104*,8%
CCOC(=O)c1c(NC(=O)C2=C(C)NC(=S)NC2c2ccc(F)cc2)sc(C)c1C (stereo not given),0%,·,9%,?,-29,14µM*
CCC(=O)Nc1ccc2c(c1)C(=O)c1ccccc1C2=O,1%[38.3 µM],-1,-8%[46.1 µM],-10%,5,7.9µM*
Nc1ccc(Nc2ccccc2)c(Cl)c1,-4%[38.3 µM],8,-20%[46.1 µM],-18%,-23,14µM*
O=[N+]([O-])c1ccc([C@@H](Nc2ccccc2)c2ccc3cccnc3c2O)cc1,-2%,·,·,-12%,·,?
O=C(CCCOc1ccccc1)n1nnc2ccccc21,11%[38.3 µM],5,1%[46.1 µM],-8%,-16,13%
Cc1ccsc1C1C=C(c2cccc(Br)c2)Nc2ncnn21 (stereo not given),·,-3,-18%[46.1 µM],·,-9,-7%
SMILES,IMPase Li inh,IMPase inh,NPSR antagonist,HPGD inh,PNC inhibitor,ALDH1A1 block
Nc1nnc(CCS(=O)(=O)c2cc(Cl)ccc2Cl)s1,29%[38.3 µM],-12,14%[46.1 µM],-20%,?,25µM*
Cc1cc(C(=O)N/N=C/c2ccc(N(C)C)cc2)c2ccccc2n1,-2%,·,?,·,·,35µM*
O=Cc1cn(-c2ccc(F)cc2)c2ccccc12,-2%,·,0%,-11%,34,2µM*
Cc1ccc(S(=O)(=O)CCSc2nc(C)cc(C)c2C#N)cc1,41%[38.3 µM],-1,-26%[46.1 µM],-29%,-5,2µM*
O=C(CSc1nc2cc(S(=O)(=O)N3CCOCC3)ccc2o1)NC1CCCc2ccccc21 (stereo not given),35%[38.3 µM],10,-23%[46.1 µM],8.9µM*,?,2.2µM*
COc1ccc(CCNC(=O)C2CCN(S(=O)(=O)N3CCCCCC3)CC2)cc1OC,-1%[38.3 µM],3,-26%[46.1 µM],-7%,-6,7.9µM*
COc1ccc(Cn2nnc3c(=O)[nH]c(C(=O)NCCc4ccc(F)cc4)nc32)cc1OC,25%[38.3 µM],7,-16%[46.1 µM],3.2µM*,3,-6%
CCCCSc1nnc2c(n1)OC(C(=O)c1ccccc1)Nc1ccccc1-2 (stereo not given),28%[38.3 µM],1,-5%[46.1 µM],-17%,18,20µM*
Cn1nnc(NC(=O)c2ccccc2)n1,-1%,-9[0.369 µM],11%[46.1 µM],2%,-95*,8%
Cc1cc(C)nc(SCc2nnc(SCC(=O)O)n2-c2ccccc2)n1,-1%,·,8%,·,·,8%
CCOC(=O)c1sc(NC(=O)CSc2n[nH]c(C)n2)nc1C,9%,·,0%,·,·,1%
Cc1ccsc1/C=C1/SC(N2CC(C)OC(C)C2)=NC1=O (stereo not given),9%,·,-15%,32µM*,14,11µM*
CCOC(=O)c1c(NC(=O)c2cc(OC)c(OC)c(OC)c2)sc2c1CCCC2,·,-11,·,·,·,·
Cn1c(SCC(=O)NCC2CCCO2)nnc1-c1cccc(NC(=O)c2ccccc2F)c1 (stereo not given),-2%,·,4%,·,·,12%
COC(=O)CSc1nc(-c2cccs2)ccc1C#N,25µM*,?,3%[46.1 µM],?,0,?
CCOC(=O)C1=C(C)Nc2ncnn2C1c1c[nH]c2ccccc12 (stereo not given),23%[38.3 µM],0,1%[46.1 µM],-13%,-21,-17%
COC(=O)c1ccc(NC2CC(=O)N(c3ccccc3C)C2=O)cc1 (stereo not given),29%[38.3 µM],14,-16%[46.1 µM],-17%,18,13µM*
O=C(Nc1cccc(Cl)c1)C1CCCN(S(=O)(=O)c2ccc(F)cc2)C1 (stereo not given),50%[38.3 µM],11,-38%[46.1 µM],-15%,-9,3%
COC(=O)c1sccc1NC(=O)CSc1ccccc1NS(=O)(=O)c1ccccc1Cl,14%[38.3 µM],-9[1.84 µM],?,-15%,-7,7.1µM*
Clc1ccccc1Cn1nnc(-c2cccs2)n1,11%[38.3 µM],8,-8%[46.1 µM],-11%,1,?
N#Cc1nc(-c2ccco2)oc1N1CCN(c2cccc(Cl)c2)CC1,40%[38.3 µM],3,?,?,-82*,?
CCOC(=O)c1ccc(CNC(=O)c2cc(C(C)(C)C)oc2C)o1,4%[38.3 µM],0,-15%[46.1 µM],-6%,-14,25µM*
COc1cc(-c2nnc(-c3ccccc3)o2)cc(OC)c1OC,0%,?,-12%[46.1 µM],?,14,?
CCCCOc1ccc(/C=C/C(=O)OCC(=O)NC(=O)NCC(C)C)cc1OCC,-7%,2,-6%,?,-112*,?
CCOc1ccc(CCNC(=O)C2CCN(S(=O)(=O)N3CCCCC3)CC2)cc1OCC,-1%,·,-8%,-3%,84,?
CC(C)(C)N1CC(COc2ccccc2)OC1=O (stereo not given),3%,-3,-7%[46.1 µM],-6%,?,10%
CCCCCCCCC1CO1 (stereo not given),-2%,·,·,-2%,·,-4%
O=C(COC(=O)c1cnccn1)c1ccc2ccccc2c1,8%[38.3 µM],12,14%[46.1 µM],-22%,-13,-8%
CCn1c(=NC(=O)CSCC(=O)Nc2nccs2)sc2ccccc21,31%[38.3 µM],5,-12%[46.1 µM],-3%,?,0%
